The source made the active and inactive calls. Rule for the calls: active = hit-call score of the fitted dose curve at least 0.9, where 1 is the maximum; inactive = score below 0.9.

A short description of this experiment: CCTE_Shafer_MEA_dev_per_network_spike_spike_percent: CCTE's Neural Network Formation Assay for Percent of Spikes in a Network Spike, Shafer Lab (AID 2284054). The protocol:
CCTE_Shafer_MEA_dev assay is conducted using Axion Biosystems 48 well microelectrode array (MEA) plates and Maestro recording system. Each well of the MEA plate contains a grid of 16 microelectrodes embedded in the culture surface. Electrically active cells, such as neurons, can be cultured over the electrodes, and electrical activity in these cells can be recorded extracellularly. The spontaneous firing of neurons is captured from each electrode on a microsecond timescale providing both temporally and spatially precise data. […] The CCTE_Shafer_MEA_dev assay uses primary cultures of rat cortical neurons. Recordings are made on days post-plating 5, 7, 9 and 12. As these cultures mature over time, neural networks develop functional activity and form cohesive networks in which electrical activity can be highly coordinated. CCTE_Shafer_MEA_dev_per_network_spike_spike_percent is 1 of 19 assay components of the CCTE_Shafer_MEA_dev assay. It measures the percent of spikes (action potential firings) in a network spike (temporally-clustered group of spikes across multiple electrodes) as the number of spikes that occur within a 0.05 s time window at the peak of a network spike divided by the total number of spikes during a recording in a microelectrode array (MEA) using Axion Biosystems Maestro 768 channel amplifier with the AxIS adaptive spike detector. To collapse across multiple recordings made on days post-plating 5, 7, 9 and 12, the trapezoidal area-under-the-curve of the component is calculated.Data from the assay component CCTE_Shafer_MEA_dev_per_network_spike_spike_percent was analyzed into 1 assay endpoint. This assay endpoint, CCTE_Shafer_MEA_dev_per_network_spike_spike_percent, was analyzed in the negative analysis fitting direction relative to DMSO as the negative control and baseline of activity. Using a type of functional reporter, gain or loss-of-signal activity can be used to understand electrical activity.
On the day prior to culture, each well was coated thoroughly with 150 uL of 0.05% polyethyleneimine (PEI, Sigma Cat P3143) in 50 mM HEPES (Sigma Cat H7523) at a pH of 8. The plate was incubated at 37C for one hour. PEI was rinsed out with 500 uL of sterile water three times. Plates were stored at 4C until the day of culture. This culture was plated at a seeding density of 1.5 x 10^5 cells/well on a 48-well MEA plate, prepared as described above. Cells were administered via a 25 uL media/laminin ([…]; Sigma Cat L2020-1MG) drop directly onto the microelectrode array, as adding the cells with the laminin results in better attachment than pre-coating with laminin. After 2 hours, an additional 475 uL of cortical media was added and the cells returned to the incubator. Exposure starts at day 0 of plating and is continued over twelve days of network development until the experiment is terminated. Cells are fed with fresh medium on DIV 5 and 9, following the recordings on those days. The entire volume of media in the well is exchanged and any vehicle or compound treatment is renewed. Complete details are found in OP-NHEERL/ISTD/SBB/TJS/2015-03-r0 (available on request, email shafer.tim@epa.gov). Measurement of the electrical activity is non-invasive, and recordings can be made from the same plate over multiple different days of the culture. In cortical neurons, this allows for the measurement of extracellular action potentials over the period during which networks form in the MEA plate.
Take `NC(=O)NO`: the result was inactive. As usually defined, the AC50 is the concentration at which the activity in the assay is half-maximal. Take `CC[C@H](C)C(=O)O[C@H]1C[C@@H](C)C=C2C=C[C@H](C)[C@H](CC[C@@H]3C[C@@H](O)CC(=O)O3)[C@H]21`: the AC50 is 1770 nM (active). Still for that read-out and setting: then `CCC(C)(C)C(=O)O[C@H]1C[C@@H](C)C=C2C=C[C@H](C)[C@H](CC[C@@H]3C[C@@H](O)CC(=O)O3)[C@H]21`, with 844 nM (active). Consider `O=P(OC(CCl)CCl)(OC(CCl)CCl)OC(CCl)CCl`, for which the compound was classed as inactive. Take `Nc1nc2ncc(CNc3ccc(C(=O)N[C@@H](CCC(=O)O)C(=O)O)cc3)nc2c(=O)[nH]1`: the compound was classed as inactive.

As to `CC[C@H]1OC(=O)[C@H](C)[C@@H](O[C@H]2C[C@@](C)(OC)[C@@H](O)[C@H](C)O2)[C@H](C)[C@@H](O[C@@H]2O[C@H](C)C[C@H](N(C)C)[C@H]2O)[C@](C)(O)C[C@@H](C)C(=O)[C@H](C)[C@@H](O)[C@]1(C)O`, the compound was called inactive.

With `CNCc1ccc(NC(=O)c2c[nH]c3c2C(=O)CCC3)cc1`, the call was inactive. Regarding `COc1ccc(-n2nc(C(F)F)cc2-c2ccc(S(C)=O)cc2)cc1` (stereo not given), the compound was classed as inactive. As to `Cn1c(=O)c2c(ncn2C)n(C)c1=O`, the compound was classed as inactive.

With `O=C1CCC(N2C(=O)c3ccccc3C2=O)C(=O)N1` (stereo not given), the result was inactive.
